Growth data for 8 compounds are collected here from PubChem BioAssay (NCI).

Common to all, as to experiment: NCI-60 one-dose screen, 48 h (100 = growth as untreated, 0 = no growth, -100 = all killed)
In test [1] the test system is NCI-H23 lung. To be noted: 10 µM unless noted.
Test [2] deals with NCI-H226 lung. To be noted: 10 µM unless noted.
The test system of test [3] is NCI-H322M lung. To be noted: 10 µM unless noted.
Test [4] relates to HOP-62 NSCLC. The conditions noted are these: 10 µM unless noted.
Test [5] concerns NCI-H460 lung. To be noted: 10 µM unless noted.
Test [6] relates to HOP-92 NSCLC. The conditions noted are these: 10 µM unless noted.
Test [7] concerns NCI-H522 lung. To be noted: 10 µM.
The test system of test [8] is 786-0 renal. To be noted: 10 µM unless noted.
Test [9] relates to COLO 205 colon. To be noted: 10 µM unless noted.
Test [10] deals with DU-145 prostate. The conditions noted are these: 10 µM unless noted.
For test [11], the system named is K-562 leukemia. To be noted: 10 µM unless noted.
For test [12], the system named is MALME-3M melanoma. To be noted: 10 µM unless noted.
For test [13], the system named is MDA-MB-231 breast. To be noted: 10 µM unless noted.
Test [14] has as its system SF-268 CNS. The conditions noted are these: 10 µM unless noted.
The test system of test [15] is SF-295 CNS. The conditions noted are these: 10 µM unless noted.
Test [16] has as its system SF-539 CNS. The conditions noted are these: 10 µM unless noted.
Test [17] relates to M14 melanoma. To be noted: 10 µM unless noted.
In test [18] the test system is UACC-257 melanoma. The conditions noted are these: 10 µM unless noted.

This is part of a sample that, as a whole, favours compounds with a hit. Of some 83,000 tested, about 20% had one in any assay.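 Note: values are percent growth. 100 is the growth of untreated cells, values between 100 and 0 indicate rising inhibition; between -100 and 0 indicates cell death.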 A number with no mark means an inactive call. Calls of active or inactive are those of the source. The calls were made as follows: active = growth percent below 10; inactive = the rest.

`NS(=O)(=O)N(c1cc(C(F)(F)F)cc(C(F)(F)F)c1)C1CCN(Cc2ccc(C(F)(F)F)cc2)CC1`: the growth was 9.79% (active) in test [1]; 78.1% in test [2]; 45.1% in test [3]; 30.2% in test [4]; 5.71% (active) in test [5]; 7.48% (active) in test [6]. Further, the growth in test [7] was -23.3% (active); in test [8], 42.3%; in test [9], -59.8% (active); in test [10], 8.8% (active); in test [11], 21%; in test [12], 71.2%. Also, the growth in test [13] was 19.1%; in [14], 38.5%; in test [15], 49.8%; in test [16], 0.806% (active); in [17], -0.587% (active).
As to `CCOC(=O)c1sc(NC(=O)COc2cccc(/C=C3\CCc4cc(OC)ccc4C3=O)c2)nc1C`, the growth is 89.5% in test [1]; 85.2% in [2]; 99.8% in [3]; 96.5% in test [4]; 80.8% in test [5]; 72.5% in test [6]. The growth in test [7] was 43.9%; in test [8] it was 88.1%; in test [9] it was 135%; in test [11], 5.6% (active); in test [12], 77.1%; in test [13] it was 89.2%. Moreover, the growth was 69.4% in test [14]; 90.3% in [15]; 26.4% in test [16]; 84.2% in test [18]; 89% in test [17].
For `O=C(COc1ccc(/C=C2\Oc3ccc4ccccc4c3C2=O)cc1)c1ccc([N+](=O)[O-])cc1`, the growth was 96.5% in test [1]; 105% in test [2]; 99.9% in test [3]; 118% in [4]; 104% in test [5]; 96.7% in test [6]. Besides, the growth in [7] was 49%; in test [8] it was 103%; in [9], 134%; in test [11], 79.4%; in test [12] it was 85.8%; in test [13], 94.9%. Further, the growth in test [14] was 96.9%; in test [15] it was 105%; in test [16], 65.6%; in [18] it was 94%; in [17] it was 92.8%.
Consider `COc1ccc(C(=O)COc2ccc(/C=C3\Oc4ccc5ccccc5c4C3=O)cc2)cc1`, for which the growth in test [1] is 90.7%; in [2] it was 107%; in [3], 100%; in [4], 104%; in test [5], 110%; in [6], 94.9%. Besides, the growth in [7] is 64%; in test [8], 106%; in [9], 121%; in test [11], 83%; in [12], 85.5%; in [13] it was 97%. The growth was 104% in test [14]; 102% in test [15]; 72.5% in [16]; 98.3% in [18]; 99.5% in test [17].
Consider `Nc1ccc(Oc2c(F)c(F)c(Oc3ccc(N)cc3)c(F)c2F)cc1`, for which the growth is 96.5% in test [1]; 104% in [2]; -4.94% (active) in test [3]; 101% in test [4]; 112% in [5]; 80.5% in test [6]. For the same compound, the growth in test [7] was 90.4%; in test [8] it was 106%; in test [9] it was 108%; in [10], 107%; in test [11], 93.3%; in [12] it was 87.1%. In addition, the growth in test [13] was 109%; in test [14] it was 97.9%; in test [15] it was 103%; in test [16], 111%; in test [18] it was 9.12% (active); in [17] it was 99.1%.
Turning to `O=C1/C(=C/c2ccccc2O)C(=S)SN1Cc1ccco1`, the growth is 105% in test [1]; 103% in test [2]; 90.3% in test [3]; 92.7% in [4]; 106% in [5]; 97.7% in test [6]. Moreover, the growth in [7] is 83.2%; in test [8], 103%; in test [9], 113%; in [10], 103%; in test [11], 46.4%; in [12] it was 106%. For the same compound, the growth in test [13] is 108%; in test [14] it was 105%; in test [15] it was 94.3%; in test [16] it was 97.4%; in test [18], 99.1%; in test [17], 99.8%.
On to `COC(=O)C1CCN(S(=O)(=O)c2ccc(-c3ccccc3)cc2)CC1`, for which the growth in test [1] is 97.7%; in [2], 93.3%; in test [3], 116%; in test [4], 113%; in test [5] it was 110%; in test [6] it was 86.8%. In addition, the growth in test [7] was 99.8%; in [8], 113%; in test [9] it was 108%; in test [10], 110%; in test [11], 103%; in [12], 122%. The growth is 115% in test [13]; 102% in [14]; 195% in test [15]; 101% in test [16]; 62.7% in test [18]; 107% in test [17].
For the compound `O=c1[nH]cc(Nc2cc(Cl)c3nonc3c2[N+](=O)[O-])c(=O)[nH]1`, the growth is 91.2% in [1]; 92.3% in test [2]; 110% in [3]; 102% in test [4]; 107% in test [5]; 95.5% in test [6]. The growth in [7] was 98%; in [8], 105%; in test [9], 109%; in [10] it was 111%; in test [11] it was 108%; in [12], 109%. Moreover, the growth is 104% in [13]; 126% in test [14]; -37.1% (active) in test [15]; 101% in test [16]; 25.2% in test [18]; 99.7% in [17].
